Screening data (PubChem BioAssay)
uPA surface inh – blocks generation of uPA at the cell surface. 330,000 tested, 0.31% active. cell surface uPA generation assay, qHTS. Potency, µM (series often up to 38.3 µM), for the others: at the highest dose activity change, negative = inhibition, usual class: inhibitors. AID 540303; active means well fitted inhibition curve with a large enough effect; inconclusive means small, poorly fitted or top-dose-only effect; inactive means no such curve, though single readings can be large or run the other way; tested in mouse RAW 264.7 cells; further: potency means the concentration at half of the fitted maximal effect; on the % scale 0 is the no-effect control and ±100 the full control effect; nearly all actives have a fitted effect of over 55% in size
TGFb SMAD3 inh – inhibitors of TGF-b signaling; Potency, µM (titrated, usually from 46.1 µM), inactives show at the top dose activity, negative = inhibition, most hits filed as inhibitors; HepG2 CAGA-GFP TGF-b/SMAD3 reporter, GFP fluorescence, 18 h; TGF-beta stimulated, 500 pg/mL final; 410,000 tested, 1.2% active; AID 588855; further: potency means the concentration at half of the fitted maximal effect; on the % scale 0 is the no-effect control and ±100 the full control effect; nearly all actives have a fitted effect of over 65% in size
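Inhibition was scored as loss of TGF-beta-induced (500 pg/mL final, 18 hours, 37 degrees C) GFP in HEPG2 cells carrying a CAGA-GFP reporter, in DMEM with 1% FBS. Well GFP was summed per cell; Activity was normalised to unstimulated and stimulated DMSO wells, then concentration-response fitting.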
ATXN viability – viability counter-screen for ATXN expression inhibitors; 400,000 tested, 0.49% active; S2 cells (HEK-293 line with an ATXN2-luciferase reporter) viability, CellTiter-Fluor protease fluorescence, 24 h; Potency, µM (highest dose often 56.7 µM), hits mostly cytotoxic; further: potency means the concentration at half of the fitted maximal effect; nearly all actives have a fitted effect of over 40% in size
HepG2 viability – HepG2 cytotoxicity, counter-screen for TGF-b inhibitors; HepG2 CAGA-GFP viability, ATP luminescence, 18 h; Potency, µM (top dose mostly 46.1 µM), inactives show at the highest dose activity change, negative = cytotoxicity, hits mostly cytotoxic; 410,000 tested, 0.76% active; further: potency means the concentration at half of the fitted maximal effect
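CellTiter-Glo luminescence gave cytotoxicity after 18 hours at 37 degrees C. The cells were HepG2 CAGA-GFP in 1% FBS DMEM, stimulated with 500 pg/mL TGF-beta after compound addition. %Activity was normalised to no-cell wells (complete cell-killing) and DMSO (no toxicity), and curves were fitted and classified.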
Giardia kill – kills Giardia lamblia; 340,000 tested, 0.15% active; activity change, % at 7.66 µM, hits read low; Giardia lamblia trophozoite viability; AID 540267; in the data active means activity change below about -80%; inconclusive means between about -30% and that limit;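 further: parasites exposed to compound for two days anaerobically before the ATP read; on the % scale 0 is the no-effect control and ±100 the full control effect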
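Trophozoite viability was measured as ATP-dependent luminescence, read 15-30 min after reagent addition. Before that, parasites at 100 cells/well were exposed to compounds for 48 h, anaerobically, at 37 deg C.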
ATXN2 expr inh – reduces ATXN2 reporter expression in HEK-293 cells | HEK-293 ATXN2-luciferase reporter, luminescence, 24 h | Potency, µM (titrated, usually from 57 µM), for the others: top-dose activity change, negative = inhibition, most hits filed as inhibitors | 360,000 tested, 0.72% active; further: potency means the concentration at half of the fitted maximal effect; on the % scale 0 is the no-effect control and ±100 the full control effect; nearly all actives have a fitted effect of over 55% in size
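qHTS (up to 57 uM final) was run with 24 h compound exposure of reporter cells at 37 °C. Each well was multiplexed: SteadyGlo luminescence measured ATXN2-luciferase expression after a fluorogenic Gly-Phe-AFC viability readout (25 uM final).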
The depositor's hits bear a star; i = inactive; ? = inconclusive; / = not tested or not shown; ! = a repeat was not active; [ ] = dose if it differs, or a comment. The list is not random: actives were taken first. Their share in the collection is about 2.6%. Unless noted, the call rests on the fitted dose curve; in most records, active means well fitted curve in the direction sought with a large enough effect; inconclusive means small, poorly fitted or top-dose-only effect, or another doubt; inactive means no such curve, though single readings can be large; an effect the other way counts as inactive or inconclusive.

SMILES | uPA surface inh | TGFb SMAD3 inh | ATXN viability | HepG2 viability | Giardia kill | ATXN2 expr inh
Nc1ccn([C@@H]2O[C@H](CN=C3NS(=O)(=O)c4ccccc43)[C@@H](O)[C@H]2O)c(=O)n1 | / | 13% | i | -1% | / | 13%
CC(CN1CCOCC1)OC(=O)c1ccc(Br)cc1 (stereo not drawn) | -2% | ? | ? | -60% | 7 | -7%
COc1ccccc1/C=C/c1cncc(/C=C/c2ccccc2OC)c1 | / | -14% | / | -33% | / | /
Cc1ccc(O)c(-c2cc(-c3cccc(F)c3)n[nH]2)c1 | -7% | 22µM* | i | -84% | -27 | 29%
O=C1c2cc(F)ccc2-n2c1nc1ccccc1c2=O | -1% | ? | i | 1.1µM* | ? | ?
Cc1ccc(C)c(NC(=O)CSc2nc3nc(-c4cccs4)cc(C(F)(F)F)c3c(=O)[nH]2)c1 | -6% | 16µM* | i | -39% | -21 | -35%
Cc1cc(C)nc(Nc2nc(C(N)Cc3ccc(F)cc3)cs2)n1 (stereo not drawn) | / | ? | ? | 13µM* | / | -24%
CCC1CN(CC(=O)NC(c2ccccn2)C(F)(F)F)Cc2cc(OC)ccc2O1 (stereo not drawn) | / | / | i | / | / | /
CSc1nccc(-c2cc(Cl)c3c(c2)CC(CNC(=O)c2nonc2C)O3)n1 (stereo not drawn) | / | / | i | / | / | /
CN(CCO)C(=O)c1cn(C2CCN(Cc3ccc(C(F)(F)F)cc3)CC2)nn1 | / | / | i | / | / | /
Cc1ccc(C)c(C(=O)N(Cc2nc(-c3ccc(Cl)cc3)no2)C(C)C)c1 | -19% | 10µM* | i | -17% | 2 | ?
COc1ccc2nc(C)cc(Nc3ccc(Cl)c(Cl)c3)c2c1 | / | ? | 22µM* | 11µM* | / | 25µM*
Cc1oc(-c2ccccc2NC(=O)c2ccccc2)nc1CNC(=O)C1CC(=O)OC12CCCCC2 (stereo not drawn) | / | / | i | / | / | /
O=C(CCSc1ccc(Cl)cc1)c1ccco1 | 2% | 11µM* | ? | -87% | 34 | /
Cc1ccc(C(=O)Nc2nc(-c3ccccn3)cs2)o1 | ? | ? | ? | 2% | 10 | /
COC(C/C=C/C(=O)[C@H](C)OCc1ccccc1)OC | 11µM* | ? | / | -86% | 3 | ?
COc1ccccc1-c1cc(NC(C)=O)c2ncc(-c3cccc(C(F)(F)F)c3)n2c1 | / | ? | ? | 16µM* | / | -33%
CCCCCCCn1c(=N)n(CC(O)c2ccco2)c2ccccc21 (stereo not drawn) | -9% | ? | i | 22µM* | 0 | ?
CN(C)CC(O)COC(c1ccc(Cl)cc1)c1ccc(Cl)cc1 (stereo not drawn) | -5% | ? | ? | 16µM* | 44 | ?
Cc1ccc(C(=O)CC(=O)c2cc(Cl)ccc2O)cc1 | / | ? | i | -62% | -17 | -26%
CCCCCCCCCCCCCCCC[n+]1cccc(C(=O)N(CC)CC)c1 | ? | ? | 32µM* | 13µM*! | -6 | 32µM*!
Cc1cccc(CN2C[C@H](Sc3ccccn3)C[C@H]2C(=O)Nc2ccc3sc(C)nc3c2)c1 | / | / | i | / | / | /
CCC1(C2CCN(C(=O)c3ccccc3C)CC2)NC(=O)N(CCc2scnc2C)C1=O (stereo not drawn) | / | / | i | / | / | /
OC(C[n+]1cccc(Br)c1)c1ccccc1 (stereo not drawn) | / | -4% | / | -3% | / | /
C#CCN1C=CC(=O)[C@@H](OC(=O)Nc2ccccc2Br)[C@H]1c1ccccc1Br | 9% | ? | i | -33% | -19 | -5%
SMILES | uPA surface inh | TGFb SMAD3 inh | ATXN viability | HepG2 viability | Giardia kill | ATXN2 expr inh
Cc1ccc(-c2cc3c(nn2)-c2ccccc2C3=O)cc1 | -17% | ? | i | -39% | -97* | 3.5µM*
Cc1ccc(S(=O)(=O)N(C)CCCN(C)c2nc(-c3cccs3)nc3ccccc23)cc1 | / | / | / | / | -25 | /
CN(C)CCCNC(=O)C[C@H]1C[C@H](C(=O)N2CCOCC2)[C@@]2(CCC3CCCC3)c3[nH]c4cc(-c5ccco5)ccc4c3CCN2C1=O | 1% | ? | / | -104% | 11 | 25µM*
CC(=O)O[C@H]1C2OC(=O)C(C)=C2[C@@H]2OC(=O)[C@]3(CCC4OC41C)OC23 (stereo partly drawn) | 7.1µM* | 23% | i | -10% | 14 | 5%
COc1ccc(C2(C(=O)NCC3Cc4cccc(-c5nc(C)cnc5C)c4O3)CCCC2)cc1 (stereo not drawn) | / | / | i | / | / | /
CCCCNC(=O)C1(C)CCCCN1Cc1ccccc1-c1ccccc1 (stereo not drawn) | / | ? | i | 20µM* | / | ?
CCc1nnc(NS(=O)(=O)c2ccc(N=Cc3c(C)[nH]n(-c4ccc(C)c(C)c4)c3=O)cc2)s1 | -13% | 8% | i | 7.1µM* | -4 | 12%
CCOC(=O)/C(=C\c1ccccc1)C(=O)c1cc(C(C)=O)c(Nc2ccccc2)s1 | ? | -9% | 20µM* | 3.2µM* | 2 | 11µM*
CCc1nc(SCc2cc(=O)c3cc(F)ccc3[nH]2)n[nH]1 | / | 1% | i | -12% | / | 14%
COc1ccc(S(=O)(=O)N/N=C\c2ccc([N+](=O)[O-])o2)c(OC)c1 | ? | -4% | i | -3% | -29 | -1%
O=S(=O)(Nc1cccc2cccnc12)c1cccs1 | / | 2.2µM* | / | -18% | -13 | /
CC(=O)C1=C(C)OC(N)=C(C#N)C1c1cccc([N+](=O)[O-])c1 (stereo not drawn) | -2% | 4% | i | -1% | -16 | -16%
COc1ccc(-c2nnc(C3CCN(C(=O)c4ccccc4F)CC3)o2)cc1 | / | ? | 3.2µM* | -28% | / | 3.2µM*
COc1ccc(C(CNC(=O)Cc2cc(OC)c(OC)c(OC)c2)N2CCCC2)cc1 (stereo not drawn) | / | 32% | i | 1% | -3 | 2%
CCN(CC)CCNC(=O)C1CCN(S(=O)(=O)c2c(C)noc2/C=C/c2ccccc2F)CC1 | ? | ? | ? | 14µM*! | -2 | 13µM*
CSc1ccc(-c2ccc(C(=O)NCC3CCCO3)c(N3CCC(O)CC3)n2)cc1 (stereo not drawn) | / | / | i | / | / | /
COc1cc(NC(=O)c2nnn(CC(=O)Nc3ccccc3)c2N)cc(OC)c1 | / | -22% | / | -25% | / | /
Cc1ccc(OCC(=O)N2CCN(c3nnc(-c4ccc(C)cc4)c4ccccc34)CC2)cc1 | / | ? | ? | -28% | 4 | 28µM*
O=C(CCS(=O)(=O)c1ccc(F)cc1)Nc1nnc(-c2cccs2)o1 | 10µM* | ? | ? | 0% | -2 | 13%
Oc1ccc(NC(=S)N=Nc2c(O)[nH]c3ccccc23)cc1 | -4% | ? | ? | -15% | -7 | -16%[11.3 µM]
CC(=O)Nc1ccc(SCC(=O)Nc2ccc3c(c2)OCCO3)cc1 | -1% | 4% | i | 3.5µM* | 5 | 2%
O=C(Nc1ccccc1N1CCCCC1)c1ccc([N+](=O)[O-])o1 | -2% | 0% | ? | -74% | ? | -27%
CC(C)C[C@H]1CN([C@@H](Cc2ccccc2)CN2CCC[C@@H]2CN2C(=O)C(=O)NC[C@@H]2Cc2ccccc2)C(=O)C(=O)N1CC1CCCCC1 | / | 8.9µM* | 20µM* | 20µM* | / | ?
